Data on 4 molecules can be found in PubChem BioAssay (EPA / NIEHS).

Holding throughout (settings): mRNA level, 48 h; actives raise or lower the signal
Read-out in assay [1]: Cyclin Dependent Kinase Inhibitor 1A (CDKN1A), CDKN1A (gene 1026)
In words: LTEA_HepaRG_CDKN1A: Life Technologies and Expression Analysis (LTEA) Assay for Cyclin Dependent Kinase Inhibitor 1A (CDKN1A) using HepaRG (AID 2283450). The method, boiled down:
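Differentiated HepaRG cells in serum-free induction medium, exposed 48 h in duplicate to eight half-log concentrations up to 100 uM in 0.5% DMSO. mRNA measured by TaqMan qRT-PCR, normalized to ACTB, GAPDH, POLR2A; bidirectional fit versus DMSO.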

Read-out in assay [2]: Cyclin D1 (CCND1), CCND1 (gene 595)
Briefly: LTEA_HepaRG_CCND1: Life Technologies and Expression Analysis (LTEA) Assay for Cyclin D1 (CCND1) using HepaRG (AID 2283451). The procedure, abridged: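 Differentiated HepaRG cells exposed 48 h in serum-free induction medium to eight half-log concentrations from 100 uM top, 0.5% DMSO, duplicates. CCND1 mRNA measured by Fluidigm TaqMan qRT-PCR, normalised to ACTB, GAPDH, POLR2A; bidirectional fit.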

Read-out in assay [3]: catalase (CAT), CAT (gene 847)
Briefly: LTEA_HepaRG_CAT: Life Technologies and Expression Analysis (LTEA) Assay for catalase (CAT) using HepaRG (AID 2283452). The procedure, abridged: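 Differentiated HepaRG cells in serum-free induction medium were dosed 48 h in duplicate, eight half-log concentrations from 100 uM in 0.5% DMSO. Transcript measured by TaqMan qRT-PCR, normalised to ACTB/GAPDH/POLR2A, fitted bidirectionally against DMSO.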

Read-out in assay [4]: flavin-containing dimethylaniline monooxygenases 3 (FMO3), FMO3 (gene 2328)
Briefly: LTEA_HepaRG_FMO3: Life Technologies and Expression Analysis (LTEA) Assay for flavin-containing dimethylaniline monooxygenases 3 (FMO3) using HepaRG (AID 2283453). The procedure, abridged:
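HepaRG, 48 h exposure, 8-pt half-log series from 100 uM, 0.5% DMSO vehicle, duplicates; FMO3 transcript by Fluidigm TaqMan qRT-PCR, housekeeping-normalized; gain/loss fit vs DMSO.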

Read-out in assay [5]: Cytochrome P450 (CYP1A1), CYP1A1 (gene 1543)
Briefly: LTEA_HepaRG_CYP1A1: Life Technologies and Expression Analysis (LTEA) Assay for Cytochrome P450 (CYP1A1) using HepaRG (AID 2283454). The method, boiled down:
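Differentiated human HepaRG cells, after 48 h plating, exposed in duplicate for 48 h in serum-free induction medium to 8 half-log concentrations up to 100 uM in 0.5% DMSO. CYP1A1 mRNA by qRT-PCR, normalized to ACTB/GAPDH/POLR2A; bidirectional fit versus DMSO.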

Read-out in assay [6]: CFLAR gene, CFLAR (gene 8837)
In words: LTEA_HepaRG_CFLAR: Life Technologies and Expression Analysis (LTEA) Assay for CFLAR gene using HepaRG (AID 2283455). The procedure, abridged:
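HepaRG cells were plated for 48 h, switched to serum-free induction medium, then exposed in duplicate for 48 h to 8 concentrations (top 100 uM, half-log steps, 0.5% DMSO). CFLAR mRNA was measured by qRT-PCR, normalized to ACTB, GAPDH and POLR2A.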

Read-out in assay [7]: Forkhead box O1 (FOXO1), FOXO1 (gene 2308)
Briefly: LTEA_HepaRG_FOXO1: Life Technologies and Expression Analysis (LTEA) Assay for Forkhead box O1 (FOXO1) using HepaRG (AID 2283456). The procedure, abridged: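 Differentiated human HepaRG cells in serum-free induction medium were exposed in duplicate for 48 h to eight half-log concentrations (top 100 uM, 0.5% DMSO). FOXO1 mRNA was measured by TaqMan qRT-PCR, normalised to ACTB, GAPDH and POLR2A, and fitted bidirectionally against DMSO.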

Read-out in assay [8]: growth arrest and DNA damage 45 (GADD45A), GADD45A (gene 1647)
Briefly: LTEA_HepaRG_GADD45A: Life Technologies and Expression Analysis (LTEA) Assay for growth arrest and DNA damage 45 (GADD45A) using HepaRG (AID 2283458). The procedure, abridged:
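Differentiated HepaRG cells were exposed in duplicate for 48 h in serum-free induction medium to 8-point half-log concentrations up to 100 uM in 0.5% DMSO. GADD45A mRNA was measured by TaqMan qRT-PCR, normalized to ACTB, GAPDH and POLR2A, with bidirectional fitting versus DMSO.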

Read-out in assay [9]: Forkhead box O3 (FOXO3), FOXO3 (gene 2309)
In words: LTEA_HepaRG_FOXO3: Life Technologies and Expression Analysis (LTEA) Assay for Forkhead box O3 (FOXO3) using HepaRG (AID 2283459). The method, boiled down:
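Differentiated human HepaRG cells in serum-free induction medium were exposed in duplicate for 48 h to eight half-log concentrations up to 100 uM in 0.5% DMSO. FOXO3 mRNA was quantified by qRT-PCR, normalized to ACTB, GAPDH and POLR2A, with bidirectional fitting versus DMSO.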

Read-out in assay [10]: ABC Transporter (ABCB1), ABCB1 (gene 5243)
Briefly: LTEA_HepaRG_ABCB1: Life Technologies and Expression Analysis (LTEA) Assay for ABC Transporter (ABCB1) using HepaRG (AID 2283460). The method, boiled down:
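Differentiated human HepaRG cells, plated 48 h then switched to serum-free induction medium, were exposed in duplicate to eight half-log concentrations up to 100 uM in 0.5% DMSO for 48 h. ABCB1 mRNA was measured by TaqMan qRT-PCR, normalized to ACTB/GAPDH/POLR2A.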

Read-out in assay [11]: ABC Transporter (ABCC3), ABCC3 (gene 8714)
In words: LTEA_HepaRG_ABCC3: Life Technologies and Expression Analysis (LTEA) Assay for ABC Transporter (ABCC3) using HepaRG (AID 2283462). The method, boiled down: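 Differentiated human HepaRG cells exposed 48 h in serum-free induction medium, 0.5% DMSO vehicle, 8-point half-log series to 100 uM in duplicate. ABCC3 mRNA by qRT-PCR, normalised to ACTB, GAPDH, POLR2A; bidirectional fit vs DMSO.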

Read-out in assay [12]: ABC Transporter (ABCB11), ABCB11 (gene 8647)
Briefly: LTEA_HepaRG_ABCB11: Life Technologies and Expression Analysis (LTEA) Assay for ABC Transporter (ABCB11) using HepaRG (AID 2283463). The method, boiled down: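 Differentiated human HepaRG cells were exposed for 48 h in serum-free induction medium to eight half-log concentrations up to 100 uM in 0.5% DMSO. ABCB11 mRNA was quantified by qRT-PCR, normalized to ACTB, GAPDH and POLR2A, and fitted bidirectionally versus DMSO.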

Read-out in assay [13]: ABC Transporter (ABCC2), ABCC2 (gene 1244)
In words: LTEA_HepaRG_ABCC2: Life Technologies and Expression Analysis (LTEA) Assay for ABC Transporter (ABCC2) using HepaRG (AID 2283464). The procedure, abridged: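 Differentiated HepaRG cells in serum-free induction medium exposed 48 h to eight half-log concentrations up to 100 uM, 0.5% DMSO, in duplicate. ABCC2 mRNA measured by qRT-PCR (TaqMan, Fluidigm), normalized to ACTB, GAPDH and POLR2A. Fitted in both directions against DMSO.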

Read-out in assay [14]: Broad substrate specificity ATP-binding cassette transporter ABCG2 (Homo sapiens) (UniProt Q9UNQ0)
In words: LTEA_HepaRG_ABCG2: Life Technologies and Expression Analysis (LTEA) Assay for ABC Transporter (ABCG2) using HepaRG (AID 2283465). The method, boiled down:
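Differentiated HepaRG cells in serum-free induction medium were exposed for 48 h, in duplicate, to eight half-log concentrations up to 100 uM in 0.5% DMSO. ABCG2 mRNA was measured by TaqMan qRT-PCR, normalized to ACTB, GAPDH and POLR2A, and fitted bidirectionally versus DMSO.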

Read-out in assay [15]: ATP-citrate lyase (ACLY), ACLY (gene 47)
In words: LTEA_HepaRG_ACLY: Life Technologies and Expression Analysis (LTEA) Assay for ATP-citrate lyase (ACLY) using HepaRG (AID 2283466). The procedure, abridged:
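Differentiated human HepaRG cells in serum-free induction medium exposed 48 h, in duplicate, to eight half-log concentrations from 100 uM top in 0.5% DMSO; ACLY mRNA measured by qRT-PCR, normalized to ACTB, GAPDH, POLR2A, fitted bidirectionally versus DMSO.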

Read-out in assay [16]: Bcl-2 (BAD) gene, BAD (gene 572)
In words: LTEA_HepaRG_BAD: Life Technologies and Expression Analysis (LTEA) Assay for Bcl-2 (BAD) gene using HepaRG (AID 2283469). The method, boiled down: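 Differentiated human HepaRG cells in serum-free induction medium were exposed in duplicate for 48 h to eight concentrations (top 100 uM, half-log steps, 0.5% DMSO). BAD mRNA was quantified by qRT-PCR normalised to ACTB, GAPDH and POLR2A, with bidirectional fitting versus DMSO.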

Read-out in assay [17]: Peroxisomal acyl-coenzyme A oxidase 1 (ACOX1) gene, ACOX1 (gene 51)
Briefly: LTEA_HepaRG_ACOX1: Life Technologies and Expression Analysis (LTEA) Assay for Peroxisomal acyl-coenzyme A oxidase 1 (ACOX1) gene using HepaRG (AID 2283467). The method, boiled down: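 Differentiated human HepaRG cells were exposed in duplicate for 48 h in serum-free induction medium to eight half-log concentrations up to 100 uM in 0.5% DMSO. ACOX1 mRNA was then quantified by TaqMan qRT-PCR, normalized to ACTB, GAPDH and POLR2A.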

Read-out in assay [18]: Alkaline Phosphatase, Placental (ALPP) gene, ALPP (gene 250)
In words: LTEA_HepaRG_ALPP: Life Technologies and Expression Analysis (LTEA) Assay for Alkaline Phosphatase, Placental (ALPP) gene using HepaRG (AID 2283468). The method, boiled down: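 HepaRG cells plated 48 h, then exposed in duplicate for 48 h in serum-free induction medium to 8-point half-log series from 100 uM in 0.5% DMSO. ALPP mRNA by TaqMan qRT-PCR, normalized to ACTB/GAPDH/POLR2A; bidirectional fit versus DMSO.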

Read-out in assay [19]: growth arrest and DNA damage 45 (GADD45B), GADD45B (gene 4616)
Briefly: LTEA_HepaRG_GADD45B: Life Technologies and Expression Analysis (LTEA) Assay for growth arrest and DNA damage 45 (GADD45B) using HepaRG (AID 2283461). The method, boiled down: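 Differentiated human HepaRG cells in serum-free induction medium exposed 48 h in duplicate to eight concentrations, top 100 uM, half-log steps, 0.5% DMSO. GADD45B mRNA by TaqMan qRT-PCR, normalized to ACTB, GAPDH, POLR2A; bidirectional fit versus DMSO.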

A word on the AC50: it is the concentration at which the activity in the assay is half-maximal.

The source made the active and inactive calls. How the source made its calls: active means hit-call score of the fitted dose curve at least 0.9, where 1 is the maximum; inactive means score below 0.9.

Sequence of Broad substrate specificity ATP-binding cassette transporter ABCG2 (Homo sapiens) (Q9UNQ0 whole entry, looked up): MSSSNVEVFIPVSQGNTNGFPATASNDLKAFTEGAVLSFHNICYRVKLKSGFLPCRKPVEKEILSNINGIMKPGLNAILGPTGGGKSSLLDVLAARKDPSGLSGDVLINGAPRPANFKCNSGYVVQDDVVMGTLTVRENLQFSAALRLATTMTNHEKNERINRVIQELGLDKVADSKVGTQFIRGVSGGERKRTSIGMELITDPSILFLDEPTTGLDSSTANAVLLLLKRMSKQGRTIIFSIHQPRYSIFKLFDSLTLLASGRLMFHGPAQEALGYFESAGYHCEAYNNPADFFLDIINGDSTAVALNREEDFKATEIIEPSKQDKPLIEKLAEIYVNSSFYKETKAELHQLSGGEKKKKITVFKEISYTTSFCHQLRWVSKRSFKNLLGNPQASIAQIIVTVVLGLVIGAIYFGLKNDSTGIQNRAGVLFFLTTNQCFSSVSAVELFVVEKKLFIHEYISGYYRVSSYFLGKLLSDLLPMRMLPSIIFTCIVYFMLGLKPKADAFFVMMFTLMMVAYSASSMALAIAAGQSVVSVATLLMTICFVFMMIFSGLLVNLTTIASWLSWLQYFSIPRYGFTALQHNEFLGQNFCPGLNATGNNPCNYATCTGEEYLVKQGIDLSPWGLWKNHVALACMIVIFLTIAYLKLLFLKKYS

`c1ccc2occc2c1`: the outcome in assay [1], in assay [2], in assay [3], in assay [4], in assay [5] and in [6] was inactive. Also, the call in [7], in [8], in [9], in assay [10], in assay [11] and in [12] was inactive. For the same molecule, the result in [13], in [14], in assay [15] and in assay [16] was inactive.

In the case of `NC1CCCCC1`, the call in [1], in assay [2], in [3], in assay [4], in assay [5] and in assay [6] was inactive. Also, the molecule was classed as inactive in assay [7], in [8], in assay [9], in [10], in assay [11] and in [12]. For the same molecule, the outcome in assay [13], in assay [14], in assay [15], in assay [17], in assay [18] and in [16] was inactive.

With `CC(C)COC(=O)CCCCC(=O)OCC(C)C`, the molecule was called inactive in assay [1], in [2], in [3], in [4], in assay [5] and in [6]. In addition, the molecule was classed as inactive in [7], in assay [8], in assay [9], in assay [10], in [19] and in [11]. Further, the molecule was classed as inactive in [12], in [13], in assay [14], in assay [15], in [17] and in assay [16].

On to `Oc1ccc(O)cc1`, for which the result in assay [1], in [2], in assay [3], in assay [4], in assay [6] and in assay [7] was inactive. The result in assay [8], in assay [9], in assay [10], in assay [19], in assay [11] and in assay [12] was inactive. The outcome in [13], in [14], in assay [15] and in assay [18] was inactive. Besides, the AC50 in assay [5] was 50 µM (active).
